{
  "source": "the supplement of paper PMC6555819",
  "data": [
    {"tested_on": "PXR:RXRa (NR concentration 270 nM, RXRa partner concentration 90 nM)", "experiment": "PBM binding z-score (relative to random genomic background probes); higher = stronger binding; sequences stand for … in GC…GCGATTGACAGCGTAGAATGAAGG", "how_it_was_run": "(§1)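 Antibodies against each partner of ligand-free nuclear receptor dimers (one per run) detected binding on custom Agilent 4×180K protein-binding microarrays after 1 h incubation. The double-stranded probes had 34-nt variable regions carrying direct-repeat seeds, single-nucleotide variants, half-site ablations and random human genomic background sequences. Binding z-scores, from regression-normalized fluorescence, use the random background probes as reference.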", "values": [
      {"sequence": "ATCGAAAGGTCGTGAGGTGTGTATACAGAAAGGC", "PBM binding z-score": 3.12},
      {"sequence": "GGAACGAGGGCAAAGGTGATAGCATCTGTCGACG", "PBM binding z-score": 1.9},
      {"sequence": "ATATGGAGGTTAAGGGTCATTCAGGTTGGTTCGC", "PBM binding z-score": 6.14},
      {"sequence": "CGTCAAAGTTCAACTAAGGTAACTTAAAGCACGC", "PBM binding z-score": 5.71},
      {"sequence": "CGGCCAAGGTCAAAGGTCAGTGAAGAGATGACGG", "PBM binding z-score": 7.3},
      {"sequence": "ATCTCTAGGTAAAGGTCAGTGAAAGATCGATAGA", "PBM binding z-score": 3.35},
      {"sequence": "CGTCCAAGGTCATAAGAGGTCAGTGAAGACAGAT", "PBM binding z-score": 7.11},
      {"sequence": "CCTAGTTGGCCAAGGTCACACACGCTATAGGTAC", "PBM binding z-score": 3.85},
      {"sequence": "CCTTACGGGTCACGGGGTTATAGCACGACGAGCG", "PBM binding z-score": 5.66},
      {"sequence": "TAGCCTAGGTCATTCAGGGGTCAGTATAGAAAGC", "PBM binding z-score": 5.72},
      {"sequence": "TCTAGTTGGTTACGGAGGTCACACACGACGGGTA", "PBM binding z-score": 4.22},
      {"sequence": "CGTCCAAGGTCAATGCTAGGTCACTGAAAGCATT", "PBM binding z-score": 5.45},
      {"sequence": "ATCGAAAGGTCGACGAGTTGAGTATACACCGTTT", "PBM binding z-score": 3.23},
      {"sequence": "TTACAAAGGTGAGCTGAGGTCGTTGATCCAACTC", "PBM binding z-score": 6.04},
      {"sequence": "CCGACTGGGGCAAAGGTTACCACACTCAGTACGA", "PBM binding z-score": 2.44},
      {"sequence": "CGTCAAAGTTCAACTAATGTAACGTAAAGCACGC", "PBM binding z-score": 4.97},
      {"sequence": "GCTTACGGGTCAAAGGTTATAGTATGAATAGAAT", "PBM binding z-score": 6.29},
      {"sequence": "CCTACAGGGCCAAAGGTCATTGATTCCAATGCTC", "PBM binding z-score": 5.66},
      {"sequence": "TAGCCTAGGTCATGGGCCAGTTTACCACGCGAAC", "PBM binding z-score": 2.12},
      {"sequence": "CCTACTGGGCCAAAGGTCAGTGATTCCAATGCTC", "PBM binding z-score": 3.49},
      {"sequence": "AGTCAAAGTTCATCTTGGTAACGTAAGATATGCT", "PBM binding z-score": 4.92},
      {"sequence": "ATACCAAGGTTATCGTGAGGTCGTTGATACTAAC", "PBM binding z-score": 4.73},
      {"sequence": "CCTTGCGGGTCACTGACAGGTTATAGCATTTGGA", "PBM binding z-score": 3.05},
      {"sequence": "CAAACTAGGTCACCGGAAAGTCAAAGTCCGCATG", "PBM binding z-score": 2.14},
      {"sequence": "TAGCCTAGGTCATTCAGGGGCCAGAATAGAAAGC", "PBM binding z-score": 2.48},
      {"sequence": "CACACTAGGTCAAGAGGTCAAAGTCCGCTTCCCG", "PBM binding z-score": 6.33},
      {"sequence": "CAAACTAGGTCACAGAGGTCGAAGTCCGTGCGTA", "PBM binding z-score": 4.41}
    ]},
    {"tested_on": "PXR homodimer (NR concentration 270 nM)", "experiment": "PBM binding z-score (relative to random genomic background probes); higher = stronger binding; sequences stand for … in GC…GCGATTGACAGCGTAGAATGAAGG", "how_it_was_run": "as §1", "values": [
      {"sequence": "ATCGAAAGGTCGTGAGGTGTGTATACAGAAAGGC", "PBM binding z-score": -0.215},
      {"sequence": "GGAACGAGGGCAAAGGTGATAGCATCTGTCGACG", "PBM binding z-score": 0.114},
      {"sequence": "ATATGGAGGTTAAGGGTCATTCAGGTTGGTTCGC", "PBM binding z-score": 3.95},
      {"sequence": "ATCGAAAGGTCGTGAGGTGACTATACAGAAAGGC", "PBM binding z-score": 0.227},
      {"sequence": "CGTCAAAGTTCAACTAAGGTAACTTAAAGCACGC", "PBM binding z-score": 4.62},
      {"sequence": "CGGCCAAGGTCAAAGGTCAGTGAAGAGATGACGG", "PBM binding z-score": 1.98},
      {"sequence": "ATCTCTAGGTAAAGGTCAGTGAAAGATCGATAGA", "PBM binding z-score": 1.1},
      {"sequence": "CGTCCAAGGTCATAAGAGGTCAGTGAAGACAGAT", "PBM binding z-score": 7.52},
      {"sequence": "CCTAGTTGGCCAAGGTCACACACGCTATAGGTAC", "PBM binding z-score": 1.93},
      {"sequence": "CCTTACGGGTCACGGGGTTATAGCACGACGAGCG", "PBM binding z-score": 0.491},
      {"sequence": "TAGCCTAGGTCATTCAGGGGTCAGTATAGAAAGC", "PBM binding z-score": 1.35},
      {"sequence": "TCTAGTTGGTTACGGAGGTCACACACGACGGGTA", "PBM binding z-score": 1.44},
      {"sequence": "AATACAGGGTCGCTAGGCCAGAGTAGGTACGAAT", "PBM binding z-score": -0.199},
      {"sequence": "ATACCAAGGTGATCGTGAGTTCGTTGATACTAAC", "PBM binding z-score": 3.19},
      {"sequence": "CGTCCAAGGTCAATGCTAGGTCACTGAAAGCATT", "PBM binding z-score": 2.08},
      {"sequence": "TTACCAAGGTCAGCTGAGGTCGTTGATCCAACTC", "PBM binding z-score": 3.87},
      {"sequence": "ATCGAAAGGTCGACGAGTTGAGTATACACCGTTT", "PBM binding z-score": 1.84},
      {"sequence": "TTACAAAGGTGAGCTGAGGTCGTTGATCCAACTC", "PBM binding z-score": 0.268},
      {"sequence": "GGAACGAGGGCATTCGAGTTGATAGCATGGCGAT", "PBM binding z-score": 1.45},
      {"sequence": "CCGACTGGGGCAAAGGTTACCACACTCAGTACGA", "PBM binding z-score": -0.0158},
      {"sequence": "CGTCAAAGTTCAACTAATGTAACGTAAAGCACGC", "PBM binding z-score": 5.1},
      {"sequence": "CCTTACGGGTCACTCTAGGTTATAGCATCGGAGT", "PBM binding z-score": 0.568},
      {"sequence": "GCTTACGGGTCAAAGGTTATAGTATGAATAGAAT", "PBM binding z-score": 0.804},
      {"sequence": "CCTACAGGGCCAAAGGTCATTGATTCCAATGCTC", "PBM binding z-score": 2.27},
      {"sequence": "TAGCCTAGGTCATGGGCCAGTTTACCACGCGAAC", "PBM binding z-score": -0.368},
      {"sequence": "CGTCCAAGGTAAGAGAGGTCAGTGAATGCCGAGT", "PBM binding z-score": 1.61},
      {"sequence": "CCGACGGGGGCAGAAAGGTTACCATACCATCCGG", "PBM binding z-score": 2.06},
      {"sequence": "CCTACTGGGCCAAAGGTCAGTGATTCCAATGCTC", "PBM binding z-score": 0.00567},
      {"sequence": "AGTCAAAGTTCATCTTGGTAACGTAAGATATGCT", "PBM binding z-score": 6.26},
      {"sequence": "ATACCAAGGTTATCGTGAGGTCGTTGATACTAAC", "PBM binding z-score": 2.85},
      {"sequence": "TCTCGGAGGTCACGAAGGTCAGAGCTTTCCAGAG", "PBM binding z-score": 9.02},
      {"sequence": "CCTTGCGGGTCACTGACAGGTTATAGCATTTGGA", "PBM binding z-score": -0.0222},
      {"sequence": "CTCGAAAGGTCGTCCTCAGGTGAGTATACCAAAC", "PBM binding z-score": 0.134}
    ]}
  ]
}
